Our source for the binding signal values is paper PMC7862700, “An all-to-all approach to the identification of sequence-specific readers for epigenetic DNA modifications on cytosine”.

Common to all, as to assay: DAPPL (digital affinity profiling via proximity ligation, sequencing); 10 mM Tris-HCl pH 7.5, 50 mM NaCl, 1 mM DTT, 4% glycerol, room temperature, 30 min; GST-TFs on glutathione beads, 16-mer random dsDNA library, 0.1% formaldehyde crosslink after washing; high values mean tight binding
Holding throughout (conditions): protein: recombinant; tags: N-terminal GST; dsDNA, one strand shown

The target of one assay is T1, FLI1 (Homo sapiens, UniProt Q01543 1-452).
T1 sequence: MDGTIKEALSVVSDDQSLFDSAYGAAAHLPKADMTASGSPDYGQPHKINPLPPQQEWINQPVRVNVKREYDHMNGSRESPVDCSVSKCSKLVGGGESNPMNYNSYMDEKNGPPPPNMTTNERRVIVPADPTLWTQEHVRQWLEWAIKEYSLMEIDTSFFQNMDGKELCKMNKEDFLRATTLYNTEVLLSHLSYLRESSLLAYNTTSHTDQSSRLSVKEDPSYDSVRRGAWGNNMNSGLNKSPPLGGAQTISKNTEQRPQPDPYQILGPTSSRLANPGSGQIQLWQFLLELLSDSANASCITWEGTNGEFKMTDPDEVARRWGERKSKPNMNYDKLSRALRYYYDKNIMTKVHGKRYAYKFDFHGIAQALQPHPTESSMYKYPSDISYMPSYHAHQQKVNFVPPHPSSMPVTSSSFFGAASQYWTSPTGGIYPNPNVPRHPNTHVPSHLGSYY
The method in brief: (§1)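 A tag-only sample was pooled with DNA-barcoded human transcription factors that had been expressed in yeast as GST fusions and captured on glutathione beads. The pools were incubated for 30 min at room temperature with 200 nmole of a random double-stranded 16-mer DNA library in Tris/NaCl/DTT/glycerol buffer, then washed, crosslinked with 0.1% formaldehyde, proximity-ligated (BsaI/T4 ligase, 1 h, 37 °C), PCR-amplified and sequenced on an Illumina NextSeq500. Binding signal is each hexamer's read frequency for a factor divided by its frequency for the tag-only sample.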

A further assay concerns the target T2, ELK1 (Homo sapiens, UniProt P19419 1-428).
T2 sequence: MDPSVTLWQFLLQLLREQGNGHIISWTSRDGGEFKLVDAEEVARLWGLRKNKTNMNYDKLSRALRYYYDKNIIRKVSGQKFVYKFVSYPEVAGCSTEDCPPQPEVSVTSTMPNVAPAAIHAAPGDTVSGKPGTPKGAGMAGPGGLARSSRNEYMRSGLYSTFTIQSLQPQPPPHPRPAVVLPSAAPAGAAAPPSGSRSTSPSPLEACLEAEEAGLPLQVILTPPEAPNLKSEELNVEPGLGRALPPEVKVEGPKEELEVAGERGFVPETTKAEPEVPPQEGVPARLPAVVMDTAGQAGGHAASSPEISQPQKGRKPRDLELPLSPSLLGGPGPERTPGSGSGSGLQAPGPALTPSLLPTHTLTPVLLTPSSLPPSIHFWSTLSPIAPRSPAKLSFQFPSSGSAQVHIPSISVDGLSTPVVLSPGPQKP
The method in brief:
as §1

The target in the next assay is T3, GABPA (Homo sapiens, UniProt Q06546 1-454).
T3 sequence: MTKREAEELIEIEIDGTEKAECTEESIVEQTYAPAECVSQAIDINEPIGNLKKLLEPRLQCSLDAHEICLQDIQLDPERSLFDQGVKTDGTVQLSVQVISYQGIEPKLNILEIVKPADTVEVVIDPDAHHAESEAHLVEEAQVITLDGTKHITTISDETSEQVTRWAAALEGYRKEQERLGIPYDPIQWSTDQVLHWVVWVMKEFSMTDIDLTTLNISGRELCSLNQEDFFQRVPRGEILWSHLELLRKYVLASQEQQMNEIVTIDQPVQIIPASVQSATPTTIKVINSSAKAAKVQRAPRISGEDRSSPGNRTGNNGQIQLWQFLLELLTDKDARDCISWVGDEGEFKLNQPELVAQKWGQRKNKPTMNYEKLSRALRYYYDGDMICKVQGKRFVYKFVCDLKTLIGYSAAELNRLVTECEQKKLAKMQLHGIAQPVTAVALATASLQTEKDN
In outline: as §1

A further assay concerns the target T4, ERG (Homo sapiens, UniProt P11308 1-479).
T4 sequence: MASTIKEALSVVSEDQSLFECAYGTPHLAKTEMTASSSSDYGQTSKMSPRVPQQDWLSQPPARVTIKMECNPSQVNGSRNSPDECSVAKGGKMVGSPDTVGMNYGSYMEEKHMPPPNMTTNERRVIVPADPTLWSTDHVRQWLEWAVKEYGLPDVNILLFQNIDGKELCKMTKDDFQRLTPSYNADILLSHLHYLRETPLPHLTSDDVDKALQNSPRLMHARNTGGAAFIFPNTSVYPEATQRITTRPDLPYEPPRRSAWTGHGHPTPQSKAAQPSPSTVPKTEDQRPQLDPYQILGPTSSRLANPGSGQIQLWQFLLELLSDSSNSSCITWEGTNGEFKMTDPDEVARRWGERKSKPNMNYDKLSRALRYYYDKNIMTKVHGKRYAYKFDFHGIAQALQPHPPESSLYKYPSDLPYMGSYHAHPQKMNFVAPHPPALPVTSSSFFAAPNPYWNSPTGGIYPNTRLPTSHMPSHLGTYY
The method in brief:
as §1

In the next assay the target is ELF1 (Homo sapiens, UniProt P32519 1-619). The method in brief:
as §1

A further assay addresses T5, EHF (Homo sapiens, UniProt Q9NZC4 1-300).
T5 sequence: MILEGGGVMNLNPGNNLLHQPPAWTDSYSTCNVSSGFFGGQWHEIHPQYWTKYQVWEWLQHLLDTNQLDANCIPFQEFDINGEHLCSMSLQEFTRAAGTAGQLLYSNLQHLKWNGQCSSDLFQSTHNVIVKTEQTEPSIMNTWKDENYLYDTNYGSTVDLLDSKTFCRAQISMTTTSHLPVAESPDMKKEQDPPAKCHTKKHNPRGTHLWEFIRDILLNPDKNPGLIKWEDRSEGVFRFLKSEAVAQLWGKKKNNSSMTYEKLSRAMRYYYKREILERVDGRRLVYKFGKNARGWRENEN
The method in brief:
as §1

Another assay addresses SPI1 (Homo sapiens, UniProt P17947 1-270). The method in brief: as §1
For the next assay, the target named is SPIB (Homo sapiens, UniProt Q01892 1-262). In outline: as §1
The target of the next assay is T6, ELK3 (Homo sapiens, UniProt P41970 1-407).
T6 sequence: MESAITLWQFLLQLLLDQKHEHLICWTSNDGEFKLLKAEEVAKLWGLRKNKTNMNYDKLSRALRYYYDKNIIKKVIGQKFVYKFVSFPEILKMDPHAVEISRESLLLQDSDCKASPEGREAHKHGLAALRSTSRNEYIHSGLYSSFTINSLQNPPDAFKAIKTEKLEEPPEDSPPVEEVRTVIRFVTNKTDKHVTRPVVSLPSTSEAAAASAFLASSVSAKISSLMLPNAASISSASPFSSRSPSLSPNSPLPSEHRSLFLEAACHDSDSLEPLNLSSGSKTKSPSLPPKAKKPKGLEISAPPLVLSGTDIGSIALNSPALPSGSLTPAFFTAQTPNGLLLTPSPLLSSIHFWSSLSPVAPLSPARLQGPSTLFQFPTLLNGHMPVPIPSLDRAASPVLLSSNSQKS
The method in brief: as §1

ELF1, sequence (P32519 whole entry): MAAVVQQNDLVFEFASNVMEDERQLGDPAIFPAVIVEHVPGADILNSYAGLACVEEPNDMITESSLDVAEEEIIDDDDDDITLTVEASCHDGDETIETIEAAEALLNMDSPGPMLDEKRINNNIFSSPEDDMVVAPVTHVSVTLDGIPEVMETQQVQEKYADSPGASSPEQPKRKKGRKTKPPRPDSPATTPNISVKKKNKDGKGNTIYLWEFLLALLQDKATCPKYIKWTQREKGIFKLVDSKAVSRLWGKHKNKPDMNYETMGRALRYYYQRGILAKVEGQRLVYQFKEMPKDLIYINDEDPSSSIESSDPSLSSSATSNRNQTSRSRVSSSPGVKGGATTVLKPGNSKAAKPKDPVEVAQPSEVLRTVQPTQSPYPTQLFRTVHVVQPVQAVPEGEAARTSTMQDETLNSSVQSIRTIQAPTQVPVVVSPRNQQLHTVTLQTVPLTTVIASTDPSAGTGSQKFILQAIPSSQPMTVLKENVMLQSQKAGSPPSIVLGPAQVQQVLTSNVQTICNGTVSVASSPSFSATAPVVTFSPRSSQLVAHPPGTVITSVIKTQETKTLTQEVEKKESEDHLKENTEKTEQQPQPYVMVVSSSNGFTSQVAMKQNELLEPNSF
SPIB, sequence (Q01892 whole entry): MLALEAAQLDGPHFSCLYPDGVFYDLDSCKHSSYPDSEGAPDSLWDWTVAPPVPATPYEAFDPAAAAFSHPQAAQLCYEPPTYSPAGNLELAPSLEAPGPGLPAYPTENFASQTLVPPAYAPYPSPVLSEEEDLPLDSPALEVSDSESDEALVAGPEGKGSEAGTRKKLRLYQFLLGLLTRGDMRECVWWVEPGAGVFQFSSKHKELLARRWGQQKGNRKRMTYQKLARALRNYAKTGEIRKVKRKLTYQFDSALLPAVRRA

With CATCTG, the binding signal in the assay with FLI1 was 1.24 fold enrichment (6-mer frequency, TF over GST control); with ELK1, 1.23 fold enrichment (6-mer frequency, TF over GST control); with GABPA, 1.37 fold enrichment (6-mer frequency, TF over GST control); with ERG, 1.16 fold enrichment (6-mer frequency, TF over GST control); with ELF1, 1.33 fold enrichment (6-mer frequency, TF over GST control); with EHF, 1.31 fold enrichment (6-mer frequency, TF over GST control). Also, the binding signal with SPI1 is 1.08 fold enrichment (6-mer frequency, TF over GST control); with SPIB, 1.28 fold enrichment (6-mer frequency, TF over GST control); with ELK3, 1.25 fold enrichment (6-mer frequency, TF over GST control).
As to TCCATC, the binding signal was 1.28 fold enrichment (6-mer frequency, TF over GST control) with FLI1; 1.28 fold enrichment (6-mer frequency, TF over GST control) with ELK1; 1.15 fold enrichment (6-mer frequency, TF over GST control) with GABPA; 1.17 fold enrichment (6-mer frequency, TF over GST control) in the assay with ERG; 1.29 fold enrichment (6-mer frequency, TF over GST control) with ELF1; 1.2 fold enrichment (6-mer frequency, TF over GST control) with EHF. Further, the binding signal with SPI1 is 1.19 fold enrichment (6-mer frequency, TF over GST control); in the assay with SPIB, 1.16 fold enrichment (6-mer frequency, TF over GST control); with ELK3, 1.28 fold enrichment (6-mer frequency, TF over GST control).
For the sequence ATGTAG, the binding signal in the assay with FLI1 is 1.05 fold enrichment (6-mer frequency, TF over GST control); in the assay with ELK1, 1.03 fold enrichment (6-mer frequency, TF over GST control); in the assay with GABPA, 1.04 fold enrichment (6-mer frequency, TF over GST control); in the assay with ERG, 1.01 fold enrichment (6-mer frequency, TF over GST control); with ELF1, 1.09 fold enrichment (6-mer frequency, TF over GST control); in the assay with EHF it was 1.07 fold enrichment (6-mer frequency, TF over GST control). Further, the binding signal was 1 fold enrichment (6-mer frequency, TF over GST control) in the assay with SPI1; 1.01 fold enrichment (6-mer frequency, TF over GST control) with SPIB; 1.05 fold enrichment (6-mer frequency, TF over GST control) with ELK3.
Regarding GCTTAT, the binding signal is 1.33 fold enrichment (6-mer frequency, TF over GST control) with FLI1; 1.21 fold enrichment (6-mer frequency, TF over GST control) with ELK1; 1.28 fold enrichment (6-mer frequency, TF over GST control) with GABPA; 1.18 fold enrichment (6-mer frequency, TF over GST control) with ERG; 1.28 fold enrichment (6-mer frequency, TF over GST control) with ELF1; 1.12 fold enrichment (6-mer frequency, TF over GST control) with EHF. In addition, the binding signal with SPI1 is 1.3 fold enrichment (6-mer frequency, TF over GST control); with SPIB, 1.31 fold enrichment (6-mer frequency, TF over GST control); in the assay with ELK3, 1.16 fold enrichment (6-mer frequency, TF over GST control).
Consider CGATAC, for which the binding signal is 1.19 fold enrichment (6-mer frequency, TF over GST control) with FLI1; 1.19 fold enrichment (6-mer frequency, TF over GST control) with ELK1; 1.27 fold enrichment (6-mer frequency, TF over GST control) in the assay with GABPA; 1.18 fold enrichment (6-mer frequency, TF over GST control) with ERG; 1.19 fold enrichment (6-mer frequency, TF over GST control) with ELF1; 1.2 fold enrichment (6-mer frequency, TF over GST control) with EHF. The binding signal in the assay with SPI1 was 1.15 fold enrichment (6-mer frequency, TF over GST control); in the assay with SPIB, 1.06 fold enrichment (6-mer frequency, TF over GST control); in the assay with ELK3, 1.14 fold enrichment (6-mer frequency, TF over GST control).
Turning to TCCAAA, the binding signal in the assay with FLI1 is 1.08 fold enrichment (6-mer frequency, TF over GST control); with ELK1, 1.18 fold enrichment (6-mer frequency, TF over GST control); in the assay with GABPA, 1.31 fold enrichment (6-mer frequency, TF over GST control); with ERG, 1.19 fold enrichment (6-mer frequency, TF over GST control); with ELF1, 1.18 fold enrichment (6-mer frequency, TF over GST control); in the assay with EHF, 1.1 fold enrichment (6-mer frequency, TF over GST control). In addition, the binding signal in the assay with SPI1 is 1.12 fold enrichment (6-mer frequency, TF over GST control); in the assay with SPIB, 1.17 fold enrichment (6-mer frequency, TF over GST control); with ELK3 it was 1.17 fold enrichment (6-mer frequency, TF over GST control).
Turning to ACCTTC, the binding signal in the assay with FLI1 was 1.8 fold enrichment (6-mer frequency, TF over GST control); with ELK1 it was 1.94 fold enrichment (6-mer frequency, TF over GST control); with GABPA it was 1.79 fold enrichment (6-mer frequency, TF over GST control); in the assay with ERG, 2.03 fold enrichment (6-mer frequency, TF over GST control); with ELF1, 1.92 fold enrichment (6-mer frequency, TF over GST control); with EHF it was 2.02 fold enrichment (6-mer frequency, TF over GST control). Moreover, the binding signal with SPI1 is 1.75 fold enrichment (6-mer frequency, TF over GST control); in the assay with SPIB, 1.95 fold enrichment (6-mer frequency, TF over GST control); with ELK3, 1.8 fold enrichment (6-mer frequency, TF over GST control).
In the case of GCGACC, the binding signal with FLI1 was 1.09 fold enrichment (6-mer frequency, TF over GST control); with ELK1, 1.11 fold enrichment (6-mer frequency, TF over GST control); with GABPA it was 1.09 fold enrichment (6-mer frequency, TF over GST control); with ERG, 1.17 fold enrichment (6-mer frequency, TF over GST control); with ELF1, 1.15 fold enrichment (6-mer frequency, TF over GST control); with EHF it was 1.2 fold enrichment (6-mer frequency, TF over GST control). Moreover, the binding signal with SPI1 is 1.07 fold enrichment (6-mer frequency, TF over GST control); with SPIB it was 1.08 fold enrichment (6-mer frequency, TF over GST control); in the assay with ELK3 it was 1.02 fold enrichment (6-mer frequency, TF over GST control).
